Holding throughout (details): mRNA level, 48 h; actives raise or lower the signal
Read-out in experiment [1]: Peroxisomal acyl-coenzyme A oxidase 1 (ACOX1) gene, ACOX1 (gene 51)
In words: LTEA_HepaRG_ACOX1: Life Technologies and Expression Analysis (LTEA) Assay for Peroxisomal acyl-coenzyme A oxidase 1 (ACOX1) gene using HepaRG (AID 2283467). An outline of the steps: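 Measured by qRT-PCR against three housekeeping genes: ACOX1 transcript change in human HepaRG cells after 48 h dosing. Concentrations ran up to 100 uM in half-log steps. Curves were fitted bidirectionally relative to 0.5% DMSO.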

Read-out in experiment [2]: Alkaline Phosphatase, Placental (ALPP) gene, ALPP (gene 250)
In words: LTEA_HepaRG_ALPP: Life Technologies and Expression Analysis (LTEA) Assay for Alkaline Phosphatase, Placental (ALPP) gene using HepaRG (AID 2283468).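 On AC50: differentiated human HepaRG liver cells in serum-free induction medium.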 The method, boiled down:
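ALPP transcript level, measured by qRT-PCR and normalized to three housekeeping genes (ACTB, GAPDH, POLR2A), after 48 h dosing of differentiated HepaRG in serum-free induction medium. Top concentration 100 uM with half-log dilutions (8 points, 0.5% DMSO, duplicates); bidirectional fitting relative to DMSO.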

Read-out in experiment [3]: Bcl-2 (BAD) gene, BAD (gene 572)
In words: LTEA_HepaRG_BAD: Life Technologies and Expression Analysis (LTEA) Assay for Bcl-2 (BAD) gene using HepaRG (AID 2283469). An outline of the steps:
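BAD transcript change, measured by qRT-PCR against three housekeeping genes and fitted in both directions relative to 0.5% DMSO, after 48 h chemical treatment of human HepaRG liver cells at concentrations up to 100 uM.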

Read-out in experiment [4]: adenosine kinase (ADK) gene, ADK (gene 132)
Kind of experiment: LTEA_HepaRG_ADK: Life Technologies and Expression Analysis (LTEA) Assay for adenosine kinase (ADK) gene using HepaRG (AID 2283471). The method, boiled down:
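Following 48 h exposure of HepaRG cells in 0.5% DMSO (top concentration 100 uM, duplicate wells), ADK mRNA induction or suppression was measured by qRT-PCR, normalised to ACTB/GAPDH/POLR2A, and fitted bidirectionally relative to vehicle.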

Read-out in experiment [5]: Alpha-fetoprotein (AFP) gene, AFP (gene 174)
In words: LTEA_HepaRG_AFP: Life Technologies and Expression Analysis (LTEA) Assay for Alpha-fetoprotein (AFP) gene using HepaRG (AID 2283472). The method, boiled down: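 After a 48 h plating period, cells are moved to serum-free induction medium and dosed in duplicate (100 uM maximum, half-log dilutions, 0.5% DMSO) for another 48 h. Total RNA goes to TaqMan qRT-PCR; AFP signal is housekeeping-normalized.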

Read-out in another experiment: BCL2L11 (gene 10018)
Kind of experiment: LTEA_HepaRG_BCL2L11: Life Technologies and Expression Analysis (LTEA) Assay for Bcl-2 (BCL2L11) gene using HepaRG (AID 2283473). The method, boiled down: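 BCL2L11 transcript levels are measured by Fluidigm qRT-PCR, normalized to three housekeeping genes. HepaRG cultures were plated 48 h, then treated 48 h with test chemical (top 100 uM, half-log, 0.5% DMSO vehicle); curves were fitted bidirectionally against DMSO.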

Read-out in experiment [6]: Apolipoprotein A-V (APOA5) gene, APOA5 (gene 116519)
In words: LTEA_HepaRG_APOA5: Life Technologies and Expression Analysis (LTEA) Assay for Apolipoprotein A-V (APOA5) gene using HepaRG (AID 2283474). The method, boiled down: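 APOA5 transcript levels were quantified by qRT-PCR, normalized to three housekeeping genes, after 48 h chemical treatment of HepaRG cells (8 points, 100 uM maximum, half-log steps, 0.5% DMSO). Curves fitted in both directions against vehicle.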

Read-out in experiment [7]: Apoptosis regulator Bcl-2 (Homo sapiens) (UniProt P10415)
In words: LTEA_HepaRG_BCL2: Life Technologies and Expression Analysis (LTEA) Assay for Bcl-2 gene using HepaRG (AID 2283475).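 Further: BCL2 transcript by TaqMan qRT-PCR normalised to ACTB GAPDH and POLR2A.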 The method, boiled down: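 Expression change of BCL2 mRNA in HepaRG after 48 h dosing, quantified by TaqMan qRT-PCR against three endogenous controls. Concentration-response used eight points up to 100 uM, vehicle 0.5% DMSO.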

Read-out in experiment [8]: Bcl-2 (BID) gene, BID (gene 637)
In words: LTEA_HepaRG_BID: Life Technologies and Expression Analysis (LTEA) Assay for Bcl-2 (BID) gene using HepaRG (AID 2283476). The method, boiled down:
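Gain or loss of BID expression is fitted relative to 0.5% DMSO vehicle. Human HepaRG liver cells received a 48 h chemical exposure over an eight-point concentration range.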

Read-out in another experiment: Caspase-3 (Homo sapiens) (UniProt P42574)
Kind of experiment: LTEA_HepaRG_CASP3: Life Technologies and Expression Analysis (LTEA) Assay for cysteine-aspartic acid protease (CASP3) using HepaRG (AID 2283477). The method, boiled down:
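Expression of CASP3 was quantified by TaqMan qRT-PCR against three housekeeping genes (ACTB, GAPDH, POLR2A), bidirectionally versus 0.5% DMSO. HepaRG cultures received compounds in duplicate, top 100 uM with half-log steps, for 48 h in serum-free induction medium.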

Read-out in experiment [9]: Cytochrome P450 (CYP24A1), CYP24A1 (gene 1591)
Kind of experiment: LTEA_HepaRG_CYP24A1: Life Technologies and Expression Analysis (LTEA) Assay for Cytochrome P450 (CYP24A1) using HepaRG (AID 2283478). The method, boiled down:
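mRNA of CYP24A1 quantified by TaqMan qRT-PCR (ACTB/GAPDH/POLR2A normalization) after 48 h chemical exposure of HepaRG cells, top concentration 100 uM, half-log steps, 0.5% DMSO vehicle, duplicates. Curves fitted bidirectionally against DMSO baseline.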

Read-out in experiment [10]: Cytochrome P450 (CYP1A2), CYP1A2 (gene 1544)
In words: LTEA_HepaRG_CYP1A2: Life Technologies and Expression Analysis (LTEA) Assay for Cytochrome P450 (CYP1A2) using HepaRG (AID 2283479). The method, boiled down: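 CYP1A2 transcript measured by TaqMan qRT-PCR against three housekeeping genes after 48-hour chemical exposure of HepaRG cells. Eight-point half-log series topping at 100 uM in 0.5% DMSO, duplicates; gain or loss fitted relative to vehicle.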

Read-out in experiment [11]: cysteine-aspartic acid protease (CASP8), CASP8 (gene 841)
Kind of experiment: LTEA_HepaRG_CASP8: Life Technologies and Expression Analysis (LTEA) Assay for cysteine-aspartic acid protease (CASP8) using HepaRG (AID 2283480). The method, boiled down: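 HepaRG, 48 h exposure, duplicate wells; 8 conc, half-log from 100 uM, 0.5% DMSO. Serum-free induction medium. CASP8 mRNA by TaqMan qRT-PCR, norm. ACTB/GAPDH/POLR2A; gain/loss fitted vs DMSO.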

Read-out in experiment [12]: Cytochrome P450 2C19 (Homo sapiens) (UniProt P33261)
Kind of experiment: LTEA_HepaRG_CYP2C19: Life Technologies and Expression Analysis (LTEA) Assay for CYP2C19 using HepaRG (AID 2283482). An outline of the steps: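 CYP2C19 transcript levels by qRT-PCR, normalized to three housekeeping genes, in HepaRG cells after 48 h chemical exposure. Eight-point half-log series topping at 100 uM, 0.5% DMSO vehicle. Increases and decreases both fitted against DMSO.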

Read-out in a further experiment: CYP2C8 (gene 1558)
Kind of experiment: LTEA_HepaRG_CYP2C8: Life Technologies and Expression Analysis (LTEA) Assay for CYP2C8 using HepaRG (AID 2283483). The method, boiled down:
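CYP2C8 mRNA induction or loss, by qRT-PCR normalized to ACTB/GAPDH/POLR2A, is read in HepaRG cells after 48 h treatment. Concentrations run from 100 uM down in half-log dilutions, with 0.5% DMSO as vehicle and baseline.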

Read-out in the next experiment: CYP2C9 (gene 1559)
Kind of experiment: LTEA_HepaRG_CYP2C9: Life Technologies and Expression Analysis (LTEA) Assay for CYP2C9 using HepaRG (AID 2283484). An outline of the steps: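 Cells plated 48 h, switched to serum-free induction medium, then treated in duplicate for 48 h at eight concentrations (max 100 uM, 0.5% DMSO). RNA then analysed by qRT-PCR for CYP2C9; curves fitted in both directions relative to DMSO.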

Read-out in another experiment: CYP2E1 (gene 1571)
In words: LTEA_HepaRG_CYP2E1: Life Technologies and Expression Analysis (LTEA) Assay for CYP2E1 using HepaRG (AID 2283485). The method, boiled down:
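Differentiated HepaRG cells were treated in duplicate for 48 h with chemicals in 0.5% DMSO, from 100 uM downward in half-log dilutions. RNA was then analysed by qRT-PCR for CYP2E1 induction or loss.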

Read-out in a further experiment: CYP4A11 (gene 1579)
Kind of experiment: LTEA_HepaRG_CYP4A11: Life Technologies and Expression Analysis (LTEA) Assay for CYP4A11 using HepaRG (AID 2283486). An outline of the steps:
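Readout is CYP4A11 transcript level by qRT-PCR, normalized to three housekeeping genes and fitted bidirectionally against 0.5% DMSO. Human HepaRG cells were treated 48 h, in duplicate, with an 8-point half-log series topping at 100 uM.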

Read-out in experiment [13]: Cytochrome P450 (CYP2B6), CYP2B6 (gene 1555)
In words: LTEA_HepaRG_CYP2B6: Life Technologies and Expression Analysis (LTEA) Assay for Cytochrome P450 (CYP2B6) using HepaRG (AID 2283481). An outline of the steps:
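CYP2B6 transcript level quantified by qRT-PCR against three housekeeping genes, fitted bidirectionally relative to DMSO. HepaRG cultures received chemicals for 48 h, 8-point half-log series from 100 uM in 0.5% DMSO, duplicate wells, serum-free induction medium.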

The structures appear in SMILES notation. Active and inactive are the calls of the source. How the source made its calls: active means hit-call score of the fitted dose curve at least 0.9, where 1 is the maximum; inactive means score below 0.9.

Sequence of Caspase-3 (Homo sapiens) (P42574 whole entry, looked up): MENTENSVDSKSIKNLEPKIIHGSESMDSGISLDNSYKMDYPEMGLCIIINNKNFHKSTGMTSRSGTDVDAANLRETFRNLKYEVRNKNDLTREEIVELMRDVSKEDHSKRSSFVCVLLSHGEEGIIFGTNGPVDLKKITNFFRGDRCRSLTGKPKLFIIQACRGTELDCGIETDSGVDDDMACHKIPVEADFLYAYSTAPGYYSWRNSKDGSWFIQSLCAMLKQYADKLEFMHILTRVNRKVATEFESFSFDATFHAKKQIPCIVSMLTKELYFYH
Sequence of Apoptosis regulator Bcl-2 (Homo sapiens) (P10415 whole entry, looked up): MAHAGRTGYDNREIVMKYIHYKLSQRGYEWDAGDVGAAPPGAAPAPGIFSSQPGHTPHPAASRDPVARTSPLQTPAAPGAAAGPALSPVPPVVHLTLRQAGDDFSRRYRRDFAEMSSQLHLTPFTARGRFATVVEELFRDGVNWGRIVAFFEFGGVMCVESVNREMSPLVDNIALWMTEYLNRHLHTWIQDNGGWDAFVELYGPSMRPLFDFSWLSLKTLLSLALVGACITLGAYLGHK
Sequence of Cytochrome P450 2C19 (Homo sapiens) (P33261 whole entry, looked up): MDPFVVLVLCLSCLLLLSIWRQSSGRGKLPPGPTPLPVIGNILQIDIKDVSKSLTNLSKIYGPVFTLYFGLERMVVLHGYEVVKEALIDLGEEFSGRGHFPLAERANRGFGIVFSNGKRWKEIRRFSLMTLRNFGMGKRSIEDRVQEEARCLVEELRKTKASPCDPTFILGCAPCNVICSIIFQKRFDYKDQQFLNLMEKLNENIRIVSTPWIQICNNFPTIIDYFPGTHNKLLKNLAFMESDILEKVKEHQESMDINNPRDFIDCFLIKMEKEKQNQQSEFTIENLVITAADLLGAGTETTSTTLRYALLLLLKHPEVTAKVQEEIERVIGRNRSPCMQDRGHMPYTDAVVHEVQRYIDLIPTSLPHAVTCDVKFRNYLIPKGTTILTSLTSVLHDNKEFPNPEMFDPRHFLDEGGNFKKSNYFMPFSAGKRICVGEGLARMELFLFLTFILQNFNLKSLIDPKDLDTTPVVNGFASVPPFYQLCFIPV

The AC50 is the concentration giving half of the maximal activity seen. For the compound `CSc1ccc(Oc2ccc(S(N)(=O)=O)cc2CN(C)C)cc1C`, the call (in experiment [1]; in experiment [3]; in [4]; in the experiment with BCL2L11 (gene 10018); in [6]; in [7]) was inactive. The compound was classed as inactive (in experiment [8]; in the experiment with Caspase-3 (Homo sapiens); in experiment [9]; in [11]; in experiment [12]; with CYP2C8 (gene 1558)). Moreover, in the experiment with CYP2C9 (gene 1559), the result was inactive. Further, the half-maximal activity concentration (AC50) in [2] was 54.5 µM (active); in experiment [5] it was 75 µM (active); in experiment [10] it was 50 µM (active); with CYP2E1 (gene 1571), 47.6 µM (active); in the experiment with CYP4A11 (gene 1579), 77.5 µM (active).

Take `O=C(O)c1cccnc1`: the compound was classed as inactive (in experiment [1]; in experiment [2]; in experiment [3]; in [4]; in experiment [5]; in the experiment with BCL2L11 (gene 10018)). Moreover, the compound was called inactive (in experiment [6]; in [7]; in experiment [8]; with Caspase-3 (Homo sapiens); in experiment [9]; in [10]). The outcome (in [11]; in experiment [12]; in the experiment with CYP2C8 (gene 1558); with CYP2E1 (gene 1571); with CYP4A11 (gene 1579)) was inactive.

Consider `Cc1ccc(C(C)(C)C)c(O)c1`, for which the call (in experiment [1]; in experiment [2]; in experiment [3]; in experiment [4]; in [5]; with BCL2L11 (gene 10018)) was inactive. For the same compound, the call (in [6]; in [7]; in experiment [8]; with Caspase-3 (Homo sapiens); in experiment [9]; in experiment [11]) was inactive. Further, the call (in [13]; in [12]; with CYP2C8 (gene 1558); in the experiment with CYP2C9 (gene 1559); in the experiment with CYP2E1 (gene 1571); with CYP4A11 (gene 1579)) was inactive.

`CCCCCCCCCC[N+](C)(C)[O-]`: the call (in experiment [1]; in experiment [2]; in experiment [3]; in [4]; in [5]; with BCL2L11 (gene 10018)) was inactive. Moreover, the outcome (in [6]; in [7]; in [8]; in the experiment with Caspase-3 (Homo sapiens); in experiment [9]; in [11]) was inactive. Further, the call (in experiment [12]; with CYP2C8 (gene 1558); with CYP2C9 (gene 1559); with CYP2E1 (gene 1571); in the experiment with CYP4A11 (gene 1579)) was inactive.

With `OCC(CO)n1cnc(-c2ccc(F)cc2)c1-c1ccnc(Oc2ccccc2)n1`, the compound was classed as inactive (in experiment [1]; in experiment [2]; in [3]; in experiment [4]; in the experiment with BCL2L11 (gene 10018); in [6]). In addition, the result (in [7]; in [8]; in the experiment with Caspase-3 (Homo sapiens); in [9]; in experiment [11]; with CYP2C8 (gene 1558)) was inactive. For the same compound, the compound was classed as inactive with CYP2C9 (gene 1559). For the same compound, the AC50 in experiment [5] was 28.4 µM (active); in experiment [13], 22.6 µM (active); in experiment [12], 12.4 µM (active); in the experiment with CYP2E1 (gene 1571), 15.5 µM (active); with CYP4A11 (gene 1579), 16.9 µM (active).

The values are drawn from PubChem BioAssay (EPA / NIEHS).
